{"source": "PubChem BioAssay (NCI)", "note": "About 79,000 compounds went through this panel and 15% of them were active in at least one assay; those are over-represented in the sample as a whole. A number with no mark means an inactive call. No stated cut-off is given here; in the data, active means growth inhibition above about 70%; inactive means the rest. Where a SMILES comes first, the peptide text is derived from it. Bridges are numbered along the chain shown (N, C = ends). [ ]: non-standard residue; d: D form. The star is where a group is joined. ξ: configuration not given here. ξNMePhe(4-NMe2) = CNC(Cc1ccc(N(C)C)cc1)C(=O)O; Picolinoyl(3-OH) = O=C(c1ncccc1O)*; ξPip(4-oxo) = O=C1CCNC(C(=O)O)C1; Phg = N[CH](C(=O)O)c1ccccc1; Abu = CC[CH](N)C(=O)O", "data": [{"assay": "NCI Yeast Anticancer Drug Screen. Data for the rad50 strain (AID 155);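 further: 0% = growth of vehicle-only cultures of the same strain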", "details": "S. cerevisiae rad50 strain growth inhibition; at 50.0 µM; stronger effect = higher value", "method": "Growth inhibition of yeast strains with defined genetic alterations is measured as a screen for potential anti-cancer activity. Selected strains with alterations in DNA damage repair or cell cycle control were exposed to compounds and growth inhibition was measured relative to vehicle treated controls. The strain used in this assay is rad50", "units": {"growth inhibition": "%"}, "values": [{"smiles": "O=C(Nc1ccccc1C(=O)NCC1CC1)c1cccs1", "growth inhibition": -13.1}, {"smiles": "COc1ccc(/C(C#N)=C2C=C/C(=N/O)c3ccccc3\\2)cc1", "growth inhibition": -5.15}, {"smiles": "CN(C)CCC(=O)c1ccc(O)cc1", "growth inhibition": 4.6}, {"smiles": "CCCNc1ccc(C2=NCCCN2)cc1", "growth inhibition": 0.55}, {"smiles": "O=c1cc(-c2ccccc2)[nH]c2c1CCCC2", "growth inhibition": -17.8}, {"smiles": "C=CC(=O)OCCCCCCCC", "growth inhibition": 5.4}, {"smiles": "O=C1OC(c2ccc(F)cc2)CC1CN1CCOCC1", "note": "(stereo not given)", "growth inhibition": 0.45}, {"smiles": "COc1ccc(C2(O)CCCCC2)cc1", "growth inhibition": 17.7}, {"smiles": "O=c1[nH]c(O)c(/C=C2/C=Nc3ccccc32)[nH]1", "growth inhibition": 0.45}, {"smiles": "Cc1nc2c(ccc3ccccc32)s1", "growth inhibition": 10.4}, {"smiles": "CC1CCC2C(C)(C)C3CC12CC1OC13C", "note": "(stereo not given)", "growth inhibition": -17.4}, {"smiles": "COc1cc(C(=O)N/N=C/c2cccc([N+](=O)[O-])c2)cc(OC)c1OC", "growth inhibition": -5.5}, {"smiles": "S=c1nn[nH]c2ccccc12", "growth inhibition": 17.4}, {"smiles": "O=C(O)C(c1ccccc1)C(O)c1ccccc1", "note": "(stereo not given)", "growth inhibition": 5.35}, {"smiles": "COc1ccccc1NC(=O)c1cc2cc(Br)ccc2cc1O", "growth inhibition": 34.8}, {"smiles": "CC1(C)OC(=O)C(c2ccsc2)C(=O)O1", "growth inhibition": -6.25}, {"smiles": "CCC1NC(=O)C(NC(=O)c2ncccc2O)C(C)OC(=O)C(c2ccccc2)NC(=O)C2CC(=O)CCN2C(=O)C(Cc2ccc(N(C)C)cc2)N(C)C(=O)C2CCCN2C1=O", "note": "(stereo not given) (tested in a mixture with another compound) ({Picolinoyl(3-OH)}-T[Abu]P[ξNMePhe(4-NMe2)][ξPip(4-oxo)][Phg]; ester 1-C; configuration not given here)", "growth inhibition": 19.4}, {"smiles": "CC(=O)CC(=O)N(C)C", "growth inhibition": 0.3}, {"smiles": "COCCCC/C(=N\\OCCN)c1ccc(C(F)(F)F)cc1", "growth inhibition": 26.5}, {"smiles": "CCOc1ccccc1/C=N/Nc1nc2ccccc2o1", "growth inhibition": 30.6}, {"smiles": "Nc1ccc(NC(=O)c2cccc(N)c2)cc1", "growth inhibition": 15.2}, {"smiles": "CCCCC(CC)COC(C)=O", "note": "(stereo not given)", "growth inhibition": 14.4}, {"smiles": "CC1(C)S(=O)(=O)OCCOS1(=O)=O", "growth inhibition": -25.4}, {"smiles": "Cc1ccc(C)n1-c1ccsc1C(=O)NNC(=O)C(Cl)Cl", "growth inhibition": 5.9}, {"smiles": "CC1OC(Oc2c(-c3ccc(O)c(O)c3)oc3cc(O)cc(O)c3c2=O)C(O)C(O)C1O", "note": "(stereo not given)", "growth inhibition": 21.4}, {"smiles": "[O-][N+](=Nc1cccc(Cl)c1)c1cccc(Cl)c1", "growth inhibition": 19.7}, {"smiles": "O=C(Nc1cccc(NC(=O)Nc2cc(C(F)(F)F)ccc2Cl)c1)Nc1cc(C(F)(F)F)ccc1Cl", "growth inhibition": 18.8}, {"smiles": "c1ccc2c(c1)Sc1ccccc1S2", "growth inhibition": -6.95}, {"smiles": "CC(=O)NC(N)=S", "growth inhibition": 2.3}, {"smiles": "CC1Cc2ccccc2O1", "note": "(stereo not given)", "growth inhibition": 2.7}, {"smiles": "CCOC(=O)Nc1cc2c(c(N)n1)N=C(c1ccccc1)CO2", "growth inhibition": 37.5}, {"smiles": "O=C1NC(=O)C2C(=O)NC(=O)C1C21CCc2ccccc21", "note": "(stereo not given)", "growth inhibition": -8.5}, {"smiles": "O=C(Nc1ccccc1)OCCc1ccccc1", "growth inhibition": 45.3}, {"smiles": "CCS(=O)(=O)c1cc(=O)[nH]c(=O)[nH]1", "growth inhibition": 22.1}, {"smiles": "Cn1cnc2nc(Cl)nc(Cl)c21", "growth inhibition": 13.1}, {"smiles": "CC(=O)OC1CC2C(C)(C)OC3CC(=O)OCC32C2CCC3(C)C(=CCC3c3ccoc3)C12C", "note": "(stereo not given)", "growth inhibition": 6.45}, {"smiles": "Brc1cnc2ccccc2c1", "growth inhibition": 12.8}, {"smiles": "CC(C)(C)c1cc(O)c(C(C)(C)C)cc1O", "growth inhibition": 12.1}, {"smiles": "N#Cc1ccc(NC(=O)Nc2cccc(C#N)c2)cc1", "growth inhibition": -3.5}, {"smiles": "COC(=O)Nc1nc2ccc(C(=O)c3cccs3)cc2[nH]1", "growth inhibition": -1.25}]}]}
